UDG counterscr: Primary qHTS assay for inhibitors of Activation Induced Cytidine Deaminase (AID): UDG Counterscreen signal; FRET deamination/UDG coupled assay, UDG read, 4 h; 91,000 compounds, 0.14% hits; Potency, µM (top dose mostly 115 µM), most hits filed as inhibitors; AID 1347430, 2020; note: nearly all actives have a fitted effect of over 65% in size
AID inhibitor: Primary qHTS assay for inhibitors of Activation Induced Cytidine Deaminase (AID): AID signal. Single-stranded DNA cytosine deaminase (Homo sapiens), Q9GZX7. AID deamination FRET fluorescence, UDG-coupled, 4 h. Potency, µM (highest dose often 115 µM), actives largely listed as inhibitors. 91,000 compounds, 0.32% hits; note: nearly all actives have a fitted effect of over 25% in size
Target sequence (Q9GZX7 whole entry, looked up): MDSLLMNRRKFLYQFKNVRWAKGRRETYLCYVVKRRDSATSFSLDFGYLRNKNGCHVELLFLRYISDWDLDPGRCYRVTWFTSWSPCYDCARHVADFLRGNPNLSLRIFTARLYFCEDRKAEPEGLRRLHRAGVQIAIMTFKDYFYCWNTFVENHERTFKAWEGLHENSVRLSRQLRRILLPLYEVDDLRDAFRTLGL
Hits are given with their value; ! = a repeat was not active. In the library only some 0.4% were active in any assay of this set; here they are far more common. Calls come from the whole dose curve; as a rule, active = well fitted curve in the direction sought with a large enough effect; inconclusive = small, poorly fitted or top-dose-only effect, or another doubt; inactive = no such curve, though single readings can be large; an effect the other way counts as inactive or inconclusive.

O=C(/C=C/c1ccc(Cl)cc1Cl)Nc1ccc(Cl)cc1C(F)(F)F was read as UDG counterscr inactive and AID inhibitor inactive.
`O=C(O)CCC(=O)Nc1ccc2[nH]cc(C(C(=O)O)N3CCN(c4cccc(Cl)c4)CC3)c2c1` (stereo not drawn) gave UDG counterscr inactive and AID inhibitor inactive.
Screening Cc1ccc(CC(=O)N(Cc2nc(-c3ccccc3)no2)C2CCCCC2)cc1 returned UDG counterscr 79µM and AID inhibitor inactive.
Screening Cc1cc(C)cc(CCCCCCCCCCCC(=O)O)c1 returned UDG counterscr inactive and AID inhibitor 79µM.
Screening C=CCNC(=O)NC(=O)CNc1cc(C(F)(F)F)ccc1NC1CCCCC1 returned UDG counterscr inactive and AID inhibitor inactive.
Cc1ccc(NC(=O)CCN2CCN(CCO)CC2)cc1C was read as UDG counterscr inactive and AID inhibitor inactive.
`O=C(NCCc1c[nH]c2ccccc12)c1ccc2ccccc2n1` gave UDG counterscr inactive and AID inhibitor inactive.
Screening CN(C)CCN(Cc1ccccc1)Cc1ccccc1 returned UDG counterscr inactive and AID inhibitor inactive.
For Cc1ccc(CN(C(=O)COc2ccc(Cl)cc2Cl)C2CCS(=O)(=O)C2)o1 (stereo not drawn) the results were UDG counterscr inactive and AID inhibitor inactive.
`C#CCOc1ccc(C(=O)Nc2ccc3ccccc3c2)cc1` gave UDG counterscr inactive and AID inhibitor inactive.
For CC(=O)N1CCc2c(sc3c2c(=O)n(Cc2ccccc2)c(=O)n3Cc2ccccc2F)C1 the results were UDG counterscr inactive and AID inhibitor inconclusive.
`CC(C)Cc1ccc(S(=O)(=O)N2CCC(c3ccncc3)CC2)cc1` gave UDG counterscr inactive and AID inhibitor 35µM.
For COc1ccccc1OCCCSc1nc(-c2ccc(C(C)(C)C)cc2)nc2cc(=O)[nH]n12 the results were UDG counterscr inactive and AID inhibitor inconclusive.
`CCc1cccc(NC(c2nnc(-c3ccccc3)o2)c2ccc(F)cc2Cl)c1` (stereo not drawn) gave UDG counterscr 79µM and AID inhibitor inconclusive.
CCCn1nc(C(=O)Oc2cc(Cl)ccc2Cl)c2ccccc2c1=O was read as UDG counterscr inactive and AID inhibitor inactive.
COCCNC(=O)c1cc2c(Cl)nc3ccc(C)cc3c2s1 was read as UDG counterscr inactive and AID inhibitor inconclusive.
Cc1ccc(Cl)cc1NC(=O)Nc1cn(CC(C)C)c(=O)c2ccccc12 was read as UDG counterscr inactive and AID inhibitor 79µM.
For c1ccc(CN2CCC(=NNc3nncc4ccccc34)CC2)cc1 the results were UDG counterscr inactive and AID inhibitor inactive.
For Cn1c(=O)c2c(-c3ccc(Cl)cc3)n(CCc3ccccc3)cc2n(C)c1=O the results were UDG counterscr inactive and AID inhibitor inconclusive.
For CN1C(C(=O)NC2CCCCC2)=CC(c2cccs2)=NS1(=O)=O the results were UDG counterscr inactive and AID inhibitor inactive.
Screening Cc1ccc(-c2noc(CN(C(=O)COc3cc(C)cc(C)c3C)C(C)C)n2)cc1 returned UDG counterscr inactive and AID inhibitor 79µM.
CCOc1cc(CNc2ccc(O)cc2)cc(Br)c1OCc1ccccc1 was read as UDG counterscr inactive and AID inhibitor inactive.
Screening Cc1ccc(NC(=O)c2c(C)nc3sc(C(=O)Nc4ccc(F)cc4)c(N)c3c2-c2ccc(Cl)cc2)c(C)c1 returned UDG counterscr 89µM and AID inhibitor 32µM.
Screening COc1ccc(N2C(=O)C(C)CS2(=O)=O)cc1S(=O)(=O)N1CCCc2ccccc21 (stereo not drawn) returned UDG counterscr inactive and AID inhibitor inactive.
For COc1ccc(CNCCC(c2ccccc2)c2ccc3c(c2)OCO3)cc1 (stereo not drawn) the results were UDG counterscr inactive and AID inhibitor 45µM.
`C[N+]1(Cc2ccccc2)CCN(/C=C/C(=O)C(F)(F)F)CC1` gave UDG counterscr inactive and AID inhibitor inactive.
Cc1ccc(C)c(N2CCN(CCCNC(=O)c3ccc4nc(N5CCC(C)CC5)sc4c3)CC2)c1 was read as UDG counterscr inconclusive and AID inhibitor 32µM.
Screening C#CCN1CCC(C(=O)NCCN(C(C)C)C(C)C)CC1 returned UDG counterscr inactive and AID inhibitor inactive.
For CCCCCn1c(-c2cccc(OC)c2)nc2c1c(=O)[nH]c(=O)n2CCCC the results were UDG counterscr inactive and AID inhibitor inactive.
Screening O=C(CCNc1nc(Cl)nc2nc[nH]c12)NC1CC1 returned UDG counterscr inactive and AID inhibitor inactive.
Screening O=C(c1ccc2c(Cl)c3c(nc2c1)CCCC3)N1CCN(c2cccc(C(F)(F)F)c2)CC1 returned UDG counterscr inactive and AID inhibitor inactive.
C=Cc1ccc(Cn2c(=O)n(-c3cccc(Cl)c3)c(=O)c3c4c(sc32)CN(C(C)=O)CC4)cc1 was read as UDG counterscr 79µM and AID inhibitor inconclusive.

Screening results as filed in PubChem.
